The list is not random: actives were taken first. Their share in the collection is about 4.1%.
hcDAF12 agonist = H. contortus DAF-12 activation, primary screen. hit rate 1.4% among 370,000. HEK293 hcDAF-12 lit1-tk-luc reporter, luminescence; 0% DMSO, 100% Δ7-dafachronic acid. activation, % at 6.8 µM;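 active = activation above the mean of all tested compounds plus 3 SD, cut at about 5.5% in these data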
DAX1 inh-1 = blocks DAX1 repression of SF-1 activated StAR promoter | HEK293T StAR-luciferase reporter, SF-1/DAX-1 repression relief | inhibition, % at 6.8 µM | hit rate 1.1% among 370,000 | AID 652010;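 active = inhibition above the mean over all tested compounds plus 3 SD, cut at about 3.6% in these data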;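 also: higher inhibition means more luminescence from relief of DAX-1 repression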
hgDAF-12 ag = activates the H. glycines DAF-12 receptor ligand-binding domain; hit rate 1.8% among 370,000; AID 687014; HEK293 GAL4-hgDAF12 UAS-luciferase reporter, agonist luminescence; normalized to butyrate control; activation, % at 6.8 µM;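 active = activation above a cutoff set at the mean of all screened compounds plus 3 SD, cut at about 10% in these data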
DAX1 inh-2 = inhibits human nuclear receptor DAX1 | P51843 | HEK293 Gal4-DAX1 luciferase reporter, luminescence | inhibition, % at 6.75 µM | hit rate 0.99% among 340,000;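 active = inhibition above the mean over all tested compounds plus 3 SD, cut at about 4.2% in these data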;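 also: inhibition shows as a rise in luminescence from relieved DAX1 repression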
Target sequence (P51843 207-470 limits assumed): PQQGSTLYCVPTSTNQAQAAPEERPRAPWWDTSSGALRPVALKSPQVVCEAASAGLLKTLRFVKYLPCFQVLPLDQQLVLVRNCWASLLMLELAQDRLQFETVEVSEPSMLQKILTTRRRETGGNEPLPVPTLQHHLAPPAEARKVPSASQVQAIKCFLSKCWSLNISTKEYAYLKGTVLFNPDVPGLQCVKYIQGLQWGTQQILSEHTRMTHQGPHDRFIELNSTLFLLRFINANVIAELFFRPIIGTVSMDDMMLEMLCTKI
ssDAF-12 act = activates DAF-12 receptor from parasite S. stercoralis. HEK293 ssDAF-12/GRIP1 lit1-tk-luc reporter, luminescence; % of 3 µM dafachronic acid response. activation, % at 6.8 µM. hit rate 1% among 370,000. AID 652126;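 active = activation above the mean over all tested compounds plus 3 SD, cut at about 0.9% in these data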
Numbers stand for hits; - = inactive; . = not tested or not shown.

SMILES | hcDAF12 agonist | DAX1 inh-1 | hgDAF-12 ag | DAX1 inh-2 | ssDAF-12 act
CC(SCc1ccccc1)C(=O)Nc1ccccc1-c1ccccc1 (stereo unspecified) | 6.1 | - | - | - | -
COc1ccccc1-c1cc(C(=O)Nc2cccnc2Cl)no1 | - | - | - | - | -
COc1ccc(Br)c(-c2nnc(CS(=O)(=O)c3ccccc3)o2)c1 | - | - | 11 | - | -
Cc1cc(C=O)c(O)cc1O | - | - | - | - | -
Oc1oc(-c2ccccc2)nc1/C=N/c1nccs1 | - | - | - | - | -
CC(=O)c1csc(COc2ccc(Cl)cc2)n1 | - | - | - | 9.3 | -
CCCC[C@@H]1C(=O)N2N=Cc3cscc3[C@H]2N2N=Cc3cscc3[C@@H]12 | - | - | - | . | -
CCc1nnc(NC(=O)Cc2ccc(OC)c(OC)c2)s1 | - | - | - | 5.1 | -
CN1CCN(c2nc(-c3ccc(C(C)(C)C)cc3)nc3ccccc23)CC1 | 6.2 | - | - | - | -
COc1cccc(CC(=O)N2CCC(n3nccc3NC(=O)C3CC3)CC2)c1 | - | - | - | - | -
COc1ccc(-c2noc(-c3ccoc3C)n2)cc1 | - | 4.0 | 11 | 7.5 | 1.7
COc1cccc(NC(=O)/C=C/c2ccco2)c1 | - | 4.0 | 10.5 | - | -
O=C(Nc1ccc(N2CCOCC2)cc1)c1ccc(Br)o1 | - | - | 12 | - | -
Cc1cc(C(=O)COC(=O)CC2Sc3ccccc3NC2=O)c(C)n1-c1cccc(C(F)(F)F)c1 (stereo unspecified) | - | - | - | - | 1.2
COc1ccc(C(=O)OC2CCN(c3ncc(C(F)(F)F)cc3Cl)CC2)cc1 | - | - | - | - | -
Cc1nc(NC(=O)c2ccc(F)cc2)sc1C(=O)Nc1ccc2c(c1)CCC2 | - | - | - | - | -
COc1ccc(C(=O)CC(=O)C(=O)NCCc2cccc(C)c2)cc1 | 6.4 | - | - | - | -
O=C(c1cccs1)N1CCn2c1nc1ccccc12 | - | 4.3 | - | - | -
CCc1ccc(Nc2ncnc3nc[nH]c23)cc1 | - | - | 11.8 | 5.3 | -
Cc1ccc2oc(-c3ccc(NC(=O)CC(C)C)cc3)nc2c1 | - | - | 11 | - | -
Cc1csc(NC(=O)c2ccc(C)o2)n1 | - | - | 12 | - | -
Clc1cccc(Cc2c(-c3ccccc3)nc3c4ccccc4ccn23)c1 | - | - | - | . | -
CC(=O)[C@@]1(O)Cc2c(O)c3c(c(O)c2[C@H](O[C@H]2C[C@H](N)[C@H](O)[C@H](C)O2)C1)C(=O)c1ccccc1C3=O | - | - | - | . | 3.6
O=C(Nc1ccc2c(c1)OCCO2)c1cc2sccc2n1Cc1ccccc1 | - | - | - | - | -
COC(=O)[C@]12CCCCC=C1N(Cc1ccc(Cl)cc1Cl)C(=O)[C@H](CC(=O)NCCc1ccccc1OC)C2 | - | - | - | . | -
SMILES | hcDAF12 agonist | DAX1 inh-1 | hgDAF-12 ag | DAX1 inh-2 | ssDAF-12 act
CCCCNC(=O)c1cc2cc(CC)ccc2[nH]1 | - | - | - | - | -
O=C1Nc2ccccc2N=C(c2ccc3c(c2)OCO3)C1N(C(=O)c1ccc2ccccc2c1)C1CC1 (stereo unspecified) | 5.6 | - | 11.1 | . | -
O=S(=O)(NC1=NCCCCC1)c1cc(F)ccc1F | - | - | - | 4.5 | -
S=C(NCCc1ccccc1)N1CCN(C(=S)NCCc2ccccc2)CC1 | - | - | - | - | -
Cc1ccc(NC(=S)NC2CCN(Cc3ccccc3)CC2)cc1C | - | - | - | - | -
Cc1cc(C(=O)CSc2nnnn2C)c(C)n1CCc1ccc(F)cc1 | - | - | - | - | -
Fc1ccc(-c2ccc3c(n2)CCCN3Cc2ccccc2C(F)(F)F)cc1 | - | - | - | . | -
CC(=O)NC(=S)Nc1ccccc1C(=O)NC1CCCCC1 | - | - | - | - | 3.9
CC(=O)Oc1ccc([C@@H]2COc3c(ccc4c3C=CC(C)(C)O4)C2)c(OC(C)=O)c1 | - | - | - | 4.4 | -
COc1ccc(C2=NOC(C(=O)NCc3ccco3)C2)cc1 (stereo unspecified) | - | - | 12.2 | - | -
CCn1c(SCC(=O)Nc2ccccc2-c2ccccc2)nnc1-c1ccc(Cl)cc1 | - | - | - | . | -
O=C(c1cc2ccccc2oc1=O)N(Cc1ccccc1F)C1CCS(=O)(=O)C1 (stereo unspecified) | 5.8 | - | - | - | -
O=C(c1nc2ncccn2n1)N1CCN(c2ccc(F)cc2)CC1 | - | - | - | - | -

Source: PubChem BioAssay
